Test results: PubChem BioAssay (Tox21)
Values joined by “and” are separate entries in the source; they are usually repeats but may differ in a detail not shown here. Equal entries are not always repeated. Inconclusive results are not listed. Some compounds were tested as several samples or in several runs, with calls that do not always agree. Active and inactive are the calls of the source. Unless noted, calls come from the whole dose curve; as a rule, active = well fitted curve in the direction sought with a large enough effect in the repeat runs; inconclusive = weak or mixed curves; inactive = no such curve, though single readings can be large; an effect the other way counts as inactive or inconclusive.

Experiments:
[1] = qHTS assay to identify aromatase inhibitors - cell viability counter screen (AID 743084);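 note: cells stimulated with testosterone during compound exposure; nearly all actives have a fitted effect of over 55% in size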; note: potency is the fitted concentration of half-maximal effect
[2] = qHTS assay to identify small molecule antagonists of the peroxisome proliferator-activated receptor gamma (PPARg) signaling pathway - cell viability counter screen (AID 743194); settings: Potency: co-treated with 50 nM rosiglitazone unless noted; note: nearly all actives have a fitted effect of over 55% in size; note: potency is the fitted concentration of half-maximal effect
How it was run: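 Cytotoxicity counter screen in PPARg-bla HEK293H cells, same wells as reporter assay. Compounds plus 50 nM rosiglitazone (final) for 17 h at 37 C, then viability read by CellTiter-Glo luminescence.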

[3] = qHTS assay for small molecule agonists of the antioxidant response element (ARE) signaling pathway - cell viability counter screen (AID 743203; calls by dose curve; note: nearly all actives have a fitted effect of over 55% in size; note: potency is the fitted concentration of half-maximal effect)
How it was run: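 ATP content via CellTiter-Glo luminescence served as the viability measure. Cells: ARE-bla HepG2, 2,000 per well. Exposure: 16 hrs, 37C/5% CO2.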

[4] = qHTS assay to identify small molecule that activate the aryl hydrocarbon receptor (AhR) signaling pathway - cell viability counter screen (AID 743086); note: nearly all actives have a fitted effect of over 45% in size; note: potency is the fitted concentration of half-maximal effect;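 for viability change, negative = cytotoxic: HepG2 liver cells carrying the AhR DRE luciferase reporter; series mostly up to about 70 µM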
How it was run: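 HepG2-AhR-luc (HG2L7.5c1) cells, 4000/well, treated 24 h at 37 C with compound; viability measured as CellTiter-Fluor fluorescence after 30 min in the same wells as the luciferase read.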

[5] = molecular target: Peroxisome proliferator-activated receptor gamma (Homo sapiens) (UniProt P37231); assay: qHTS assay to identify small molecule agonists of the peroxisome proliferator-activated receptor gamma (PPARg) signaling pathway (AID 743094; active = well fitted activation curve with a large enough effect in the signal ratio in the repeat runs, not every such curve was filed as active; the % refers to the signal ratio; note: potency is the fitted concentration of half-maximal effect)
Chain of Peroxisome proliferator-activated receptor gamma (Homo sapiens) (P37231 whole entry, looked up): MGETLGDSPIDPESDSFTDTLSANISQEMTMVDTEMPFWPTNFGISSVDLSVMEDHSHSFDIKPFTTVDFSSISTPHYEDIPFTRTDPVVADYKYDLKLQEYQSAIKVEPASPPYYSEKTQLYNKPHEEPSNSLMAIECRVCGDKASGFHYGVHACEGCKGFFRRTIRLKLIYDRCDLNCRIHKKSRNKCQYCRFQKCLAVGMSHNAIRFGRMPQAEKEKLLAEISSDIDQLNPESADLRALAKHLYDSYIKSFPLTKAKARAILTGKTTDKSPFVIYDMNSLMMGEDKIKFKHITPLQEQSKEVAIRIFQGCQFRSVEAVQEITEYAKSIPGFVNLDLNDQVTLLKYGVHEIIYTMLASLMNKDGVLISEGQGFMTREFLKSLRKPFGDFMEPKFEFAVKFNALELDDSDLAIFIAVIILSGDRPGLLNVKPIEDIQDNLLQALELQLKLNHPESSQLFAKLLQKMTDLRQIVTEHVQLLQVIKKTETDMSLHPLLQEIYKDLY
How it was run: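 Agonism was assessed in a beta-lactamase reporter system, HEK293H cells with a stably integrated UAS-bla construct under PPARg control; the 17 h treatment at 37C preceded a 1 h room-temperature FRET substrate read.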

[6] = qHTS assay for small molecule agonists of the antioxidant response element (ARE) signaling pathway (AID 743202; active = well fitted activation curve with a large enough effect in the signal ratio in the repeat runs, not every such curve was filed as active; the % refers to the signal ratio; note: potency is the fitted concentration of half-maximal effect)
How it was run: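 HepG2 ARE-bla reporter line, 2,000 cells/well; 5 h preincubation 37 C/5% CO2; compound (DMSO) 16 h 37 C; B/G FRET substrate 2 h RT; fluorescence intensity.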

[7] = qHTS assay for small molecule activators of the heat shock response signaling pathway - cell viability counter screen (AID 743209); note: nearly all actives have a fitted effect of over 50% in size; note: potency is the fitted concentration of half-maximal effect
How it was run: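 Compounds dissolved in DMSO were added to overnight-plated HSE-bla HeLa cells and left 5 h at 37 C. Cell viability was quantified by luminescence using CellTiter-Glo.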

[8] = qHTS assay for small molecule activators of the heat shock response signaling pathway (AID 743210; active = well fitted activation curve with a large enough effect in the signal ratio in the repeat runs, with a control signal flat, not every such curve was filed as active; the % refers to the signal ratio;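 note: HeLa cells with beta-lactamase reporter driven by heat shock elements; series mostly up to about 63 µM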)
How it was run: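 Beta-lactamase reporter read-out: FRET substrate fluorescence after 2.5 h at RT, following 5 h compound treatment at 37 C of HeLa cells carrying HSE-driven bla reporter; quantitative HTS format.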

[9] = molecular target: Aryl hydrocarbon receptor (Homo sapiens) (UniProt P35869); assay: qHTS assay to identify small molecule that activate the aryl hydrocarbon receptor (AhR) signaling pathway (AID 743085); note: nearly all actives have a fitted effect of over 15% in size; note: potency is the fitted concentration of half-maximal effect;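 for activation: HG2L7.5c1 human HepG2 liver cells with stably integrated DRE-driven firefly reporter; series mostly up to about 70 µM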
Chain of Aryl hydrocarbon receptor (Homo sapiens) (P35869 whole entry, looked up): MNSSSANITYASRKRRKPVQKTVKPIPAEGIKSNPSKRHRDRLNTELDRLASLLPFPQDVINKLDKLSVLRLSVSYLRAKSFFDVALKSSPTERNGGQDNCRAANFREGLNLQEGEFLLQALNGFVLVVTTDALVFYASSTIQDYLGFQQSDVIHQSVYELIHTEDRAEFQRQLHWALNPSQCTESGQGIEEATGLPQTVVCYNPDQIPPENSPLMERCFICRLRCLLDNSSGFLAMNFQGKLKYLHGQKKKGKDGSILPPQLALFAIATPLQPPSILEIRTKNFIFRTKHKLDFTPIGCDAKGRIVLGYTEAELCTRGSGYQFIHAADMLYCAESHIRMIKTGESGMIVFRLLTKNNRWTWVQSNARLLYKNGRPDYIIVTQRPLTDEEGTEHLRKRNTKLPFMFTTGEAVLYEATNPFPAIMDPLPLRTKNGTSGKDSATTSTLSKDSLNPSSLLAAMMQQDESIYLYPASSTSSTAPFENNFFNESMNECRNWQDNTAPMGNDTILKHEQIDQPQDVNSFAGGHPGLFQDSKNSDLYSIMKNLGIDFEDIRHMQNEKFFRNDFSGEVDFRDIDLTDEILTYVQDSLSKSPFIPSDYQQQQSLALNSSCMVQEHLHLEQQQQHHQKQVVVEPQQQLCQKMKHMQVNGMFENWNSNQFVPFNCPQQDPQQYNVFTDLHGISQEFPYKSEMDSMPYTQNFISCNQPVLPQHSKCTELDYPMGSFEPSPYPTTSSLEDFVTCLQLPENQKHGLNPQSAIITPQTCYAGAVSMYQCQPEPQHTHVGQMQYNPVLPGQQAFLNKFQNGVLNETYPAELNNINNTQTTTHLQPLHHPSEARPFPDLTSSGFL
How it was run: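 Luminescence read-out: ONE-Glo reagent, 30 min at room temperature, in HG2L7.5c1 HepG2 reporter cells treated 24 h at 37C. Viability was measured beforehand by CellTiter-Fluor fluorescence after 30 min at 37C.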

[10] = molecular target: Peroxisome proliferator-activated receptor gamma (Homo sapiens) (UniProt P37231); assay: qHTS assay to identify small molecule antagonists of the peroxisome proliferator-activated receptor gamma (PPARg) signaling pathway (AID 743191; calls by dose curve; note: nearly all actives have a fitted effect of over 30% in size; note: potency is the fitted concentration of half-maximal effect)
How it was run: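 GeneBLAzer PPARg UAS-bla HEK293H cells, 5 h post-plating, exposed to compounds 17 h at 37C. LiveBLAzer B/G FRET substrate added for 1 h at room temperature; beta-lactamase reporter read by fluorescence intensity.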
% is set by controls: 0 for no effect and ±100 for the full control effect.

Fc1ccc(C(OCCN2CCN(CCCc3ccccc3)CC2)c2ccc(F)cc2)cc1
active: Potency [1] 26.6 µM | Potency [2] 16.8 µM | Potency [3] 29.8 µM

Cc1ccc(C)c2ccccc12
inactive: Potency [1] | Potency [4] | Potency [5] | Potency [6] | Potency [3] | Potency [7] | Potency [8]

CCc1cccc(C)c1N(C(=O)CCl)[C@@H](C)COC
inactive: Potency [1] | Potency [4] | Potency [2] | Potency [3] | Potency [7] | Potency [8]
active: Potency [6] 9.69 µM

CSC(=O)c1c(C(F)F)nc(C(F)(F)F)c(C(=O)SC)c1CC(C)C
inactive: Potency [1] | Potency [2] | Potency [6] | Potency [7] | Potency [8]

CC(Cc1ccc(OCC(=O)O)cc1)NCC(O)c1csc(C(F)(F)F)n1 (configuration not stated)
inactive: Potency [9] | Potency [4] | Potency [5] | Potency [10] | Potency [6] | Potency [3] | Potency [7] | Potency [8]

C[C@]12C/C(=C/O)C(=O)C[C@@H]1CC[C@@H]1[C@@H]2CC[C@@]2(C)[C@H]1CC[C@]2(C)O
active: Potency [6] 5.96 µM
inactive: Potency [1] | Potency [4] | Potency [2] | Potency [3] | Potency [7]

CCCCCCC[CH2][Sn]([Cl])([Cl])[CH2]CCCCCCC
inactive: Potency [1] | Potency [4]
active: Potency [2] 48.9 µM | Potency [6] 0.863 µM | Potency [3] 54.4 µM | Potency [7] 30.9 µM

CC(=O)[O-].CC(=O)[O-].O.O.O.[Pb+2]
active: Potency [6] 2.73 µM
inactive: Potency [1] | Potency [4] | Potency [2] | Potency [3] | Potency [7]

CN=C=O
inactive: Potency [1] | Potency [4] | Potency [2] | Potency [6] | Potency [3] | Potency [7]

[C-]1=CC=CC1.[Cl][Zr+2][Cl].c1cc[cH-]c1
inactive: Potency [1] | Potency [4] | Potency [2] | Potency [6] | Potency [3] | Potency [7]

O=C1C(Cl)=C(Cl)C(=O)C(Cl)=C1Cl
active: Potency [1] 10.8 µM and 13.7 µM | Potency [2] 6.92 µM
inactive: Potency [4] | Potency [7]
inactive and 13.7 µM (active): Potency [3]

CN(C)CCc1c[nH]c2ccccc12
inactive: Potency [1] | Potency [4] | Potency [2] | Potency [6] | Potency [3]

COC(=O)/C=C(\C)OP(=O)(OC)OC
inactive: Potency [1] | Potency [4] | Potency [5] | Potency [3] | Potency [7]

BrCCCBr
inactive: Potency [1] | Potency [4] | Potency [2] | Potency [6] | Potency [3] | Potency [7] | Potency [8]

N#CC(C#N)=NNc1cccc(Cl)c1
active: Potency [1] 9.69 µM | Potency [4] 15.4 µM | Potency [2] 0.49 µM | Potency [3] 27.3 µM

CC(=O)O.CC(=O)O.CC(=O)O.CC(=O)O.CC(=O)O.CC(=O)O.CC(=O)O.O.O.[Cr].[Cr].[Cr]
inactive: Potency [1] | Potency [4] | Potency [3] | Potency [7]

O.O.O.O.O.O.O=S(=O)([O-])[O-].[Ni+2]
inactive: Potency [1] | Potency [4] | Potency [2] | Potency [3] | Potency [7]

CCCC[N+]1(C)CCCC1 (tested in a mixture with another compound)
inactive: Potency [1] | Potency [4] | Potency [2] | Potency [3] | Potency [7] | Potency [8]

O=C1C2(Cl)C3(Cl)C4(Cl)C(Cl)(Cl)C5(Cl)C3(Cl)C1(Cl)C5(Cl)C24Cl (configuration not stated)
active: Potency [1] 26.9 µM and 52.2 µM | Potency [2] 38.3 µM | Potency [3] 67.5 µM and 58.5 µM | Potency [7] 48.2 µM

O=C(O)CCCCCCNC1c2ccccc2CCc2ccccc21
inactive: Potency [1] | Potency [4] | Potency [2] | Potency [6] | Potency [3] | Potency [7] | Potency [8]

COP(=S)(OC)Oc1nc(Cl)c(Cl)cc1Cl
inactive: Potency [1] | Potency [5] | Potency [6] | Potency [3] | Potency [7] | Potency [8]

CNC(=O)CSP(=O)(OC)OC
inactive: Potency [1] | Potency [4] | Potency [5] | Potency [2] | Potency [3] | Potency [7] | Potency [8]

CCC[CH2][Sn]([CH2]CCC)([CH2]CCC)[CH2]CCC
active: Potency [1] 43.3 µM | Potency [5] 54.9 µM | Potency [2] 19.5 µM | Potency [3] 15.4 µM

O=[N+]([O-])c1cccc2cccc([N+](=O)[O-])c12
inactive: Potency [1] | Potency [4] | Potency [2] | Potency [3] | Potency [7]
active: Potency [6] 9.73 µM

O=C(Nc1ccc(F)cc1F)c1cccnc1Oc1cccc(C(F)(F)F)c1
inactive: Potency [1] | Potency [4] | Potency [5] | Potency [3] | Potency [7]

CN(C)C(=S)SSC(=S)N(C)C
inactive: Potency [7]
active: Potency [1] 944 nM and 75.9 nM and 54.5 nM | Potency [3] 60.3 µM and 13.7 µM and 18.8 µM
inactive and 154 nM (active): Potency [4]

CO/N=C(/C1=NOCCO1)c1ccccc1Oc1ncnc(Oc2ccccc2Cl)c1F
inactive: Potency [3] | Potency [7]
active: Potency [1] 54.4 µM | Potency [6] 0.544 µM

O=c1[nH]c(Cl)c(Cl)cc1Cl
inactive: Potency [1] | Potency [5] | Potency [3] | Potency [7] | Potency [8]

CCOP(=S)(NC(C)C)Oc1ccccc1C(=O)OC(C)C (configuration not stated)
inactive: Potency [1] | Potency [4] | Potency [10] | Potency [2] | Potency [7] | Potency [8]
active: Potency [6] 54.5 µM

O=C1C[C@@H]2OCC=C3CN4CC[C@]56c7ccccc7N1[C@H]5[C@H]2[C@H]3C[C@H]46
inactive: Potency [1] | Potency [4] | Potency [2] | Potency [6] | Potency [3] | Potency [7] | Potency [8]

[Cl-].[Cl-].[Cl-].[Yb+3]
inactive: Potency [1] | Potency [4] | Potency [2] | Potency [6] | Potency [3] | Potency [7] | Potency [8]

COc1ccc(Cc2nccc3cc(OC)c(OC)cc23)cc1OC
inactive: Potency [1] | Potency [5] | Potency [10] | Potency [2] | Potency [3] | Potency [7] | Potency [8]

CC(=O)[O][Sn]([c]1ccccc1)([c]1ccccc1)[c]1ccccc1
active: Potency [1] 0.344 µM | Potency [4] 0.77 µM | Potency [2] 0.138 µM | Potency [3] 0.0344 µM | Potency [7] 15.5 µM

CCN(CC)Cc1nccn1-c1ccc([N+](=O)[O-])cc1C(=O)c1ccccc1Cl
active: Potency [6] 21.1 µM
inactive: Potency [1] | Potency [4] | Potency [3] | Potency [7] | Potency [8]

CCC[CH2][Sn]([CH2]CCC)([O]C(C)=O)[O]C(C)=O
active: Potency [1] 13.8 µM | Potency [2] 2.78 µM | Potency [3] 6.17 µM

S=C=NCCc1ccccc1
inactive: Potency [4] | Potency [5] | Potency [10] | Potency [2]
active: Potency [9] 54.6 µM | Potency [7] 55.1 µM

Nc1c(Cl)c(Cl)c(Cl)c(Cl)c1Cl
inactive: Potency [4] | Potency [3] | Potency [8]

FC(F)C(F)(F)OCC(Cn1cncn1)c1ccc(Cl)cc1Cl (configuration not stated)
inactive: Potency [2] | Potency [3] | Potency [7] | Potency [8]
active: Potency [9] 6.82 µM

O=C(CCCCl)c1ccc(F)cc1
inactive: Potency [10] | Potency [2] | Potency [6] | Potency [3] | Potency [7] | Potency [8]

CN1C2CCC(C)(C)C1CC(OC(=O)C(O)(c1cccs1)c1cccs1)C2 (configuration not stated)
inactive: Potency [6] | Potency [3] | Potency [8]

Clc1c(Cl)c(Cl)c(Cl)c(Cl)c1Cl
inactive: viability change, negative = cytotoxic [4] 3.05% [at 8.47 µM] | activity change, negative = cytotoxicity [2] -5.6% [at 5.95 µM, co-treated with 50 nM rosiglitazone] | activation [6] -2.23% [at 8.36 µM] | viability change, negative = cytotoxic [3] 3.6% [at 8.36 µM] | activity change, negative = cytotoxicity [7] -0.0057% [at 5.95 µM] | activation [8] -2.21% [at 5.95 µM]

C[C@]12CC[C@H]3[C@@H](CCC4=CC(=O)CC[C@@H]43)[C@@H]1CC[C@@H]2OC(=O)CCc1ccco1
active: Potency [7] 13.3 µM

N#Cc1c2ccccc2cc2ccccc12
inactive: Potency [9] | Potency [2] | Potency [3] | Potency [7]

CSSC
inactive: Potency [4] | Potency [6] | Potency [3] | Potency [7] | Potency [8]

CN1C(=O)[C@@H](NC(=O)c2cc3ccccc3[nH]2)N=C(c2ccccc2)c2ccccc21
inactive: Potency [4] | Potency [2] | Potency [3] | Potency [7]

CCOP(=O)(OCC)Oc1nc(Cl)c(Cl)cc1Cl
active: Potency [10] 1.37 µM
inactive: Potency [5] | Potency [7]

Nc1ccc(Cl)cc1C(=O)c1ccccc1F
inactive: Potency [3] | Potency [7] | Potency [8]

Oc1cc(Cl)c(Cl)c(Cl)c1Cl
active: Potency [9] 11.9 µM | Potency [7] 13.5 µM
inactive: Potency [4]

Nc1cc(Cl)ccc1Cl
inactive: Potency [4] | Potency [2] | Potency [6] | Potency [3] | Potency [7] | Potency [8]

C[C@]12Cc3cn[nH]c3C[C@@H]1CC[C@@H]1[C@@H]2CC[C@@]2(C)[C@H]1CC[C@]2(C)O
inactive: Potency [2] | Potency [3] | Potency [7]
active: Potency [6] 26.6 µM

CC#C[C@]1(O)CC[C@H]2[C@@H]3C[C@H](C)C4=CC(=O)CC[C@]4(C)[C@H]3CC[C@@]21C
active: Potency [6] 23.7 µM
inactive: Potency [3] | Potency [7]

CC[C@]1(O)CC[C@H]2[C@@H]3CCC4=CCCC[C@@H]4[C@H]3CC[C@@]21C
inactive: Potency [9] | Potency [5] | Potency [10] | Potency [2] | Potency [6] | Potency [3] | Potency [7] | Potency [8]

NC1CCC(CC2CCC(N)CC2)CC1 (configuration not stated)
inactive: Potency [9] | Potency [4] | Potency [5] | Potency [2] | Potency [6] | Potency [3] | Potency [7] | Potency [8]

O=[N+]([O-])C(Br)Br
active: Potency [3] 61.3 µM
inactive: Potency [9] | Potency [4] | Potency [5] | Potency [7] | Potency [8]
